Pf Dd2 growth – inhibitors of Plasmodium falciparum Dd2 growth; Potency, µM (series often up to 28.9 µM), for inactives: at the top dose activity, negative = inhibition, hits mostly inhibitors; P. falciparum Dd2 growth, SYBR Green, 72 h; AID 1347417; actives 4.3% (n = 120,000); active = well fitted inhibition curve with a large enough effect;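 note: plate controls were DMSO vehicle for no effect and reference drug for full effect; nearly all actives have a fitted effect of over 65% in size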
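Infected erythrocytes (Dd2, 0.3% parasitemia, 2.5% hematocrit final) are added to compound in RPMI-1640/Albumax II medium, grown 72 h at 37C in low oxygen, then lysed with saponin/Triton-X containing SYBR Green and read by fluorescence.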
The depositor's hits bear a star; i = inactive; [ ] = another dose, or the depositor's remark. Shown is part of a subset that was picked to be rich in hits. Potency is the fitted concentration of half-maximal effect.

SMILES	Pf Dd2 growth
CCOc1ccccc1CN1CCC2(CCN(C(=O)Cc3ccc(F)cc3)CC2)Oc2ccccc21	8.9µM*
C=CCN(C)C[C@H]1CN2CC[C@H]1C[C@@H]2CNC(=O)Nc1ccccc1	-17%[44.1 µM]
Cc1ccc(NC(=O)C2CCN(S(=O)(=O)c3cccc4nonc34)CC2)cc1C	12%
CCN(CC)C(=O)CSc1nc(-c2ccc(C)cc2)nc2c1Cc1c(CO)cnc(C)c1O2	10µM*
CN1CCC(C(=O)N2C3CCC2CN(Cc2cccnc2)C3)CC1	-3%
CCn1cc(CN2CCCC(c3nc4c(C)cccc4[nH]3)C2)cc1C#N (stereo not drawn)	13µM*
O=C(Cn1nc2c(cc1=O)CCCC2)NCCc1ccc(O)cc1	8%
COc1ccc(N2CCN(S(=O)(=O)c3cc(Br)cc4c3N(C(=O)C3CC3)CC4)CC2)cc1	i
Cc1nc(CN2Cc3nc(-c4ccccc4)ccc3OCC2=O)cs1	-16%[44.1 µM]
COc1ccc(C2=C(C(C)=O)Sc3nnc(-c4ccccc4)n3N2C(C)=O)cc1	-13%
CN(C)CCN(C)Cc1cn(Cc2ccccc2)nc1-c1ccc2c(c1)OCO2	10µM*
CC(=O)C1=C(c2ccc(C)cc2)N(C(C)=O)n2c(nnc2-c2ccccc2)S1	7.9µM*
CCc1ccc2oc(-c3cc(NC(=O)c4cccs4)ccc3Cl)nc2c1	-16%
O=C1NCc2ccccc2CC12CCN(Cc1ccccc1Cl)CC2	-13%
COc1ccccc1-c1cc([C@H]2CN3CC[C@H]2C[C@@H]3COC(=O)Nc2ccccc2)nc(C)n1	i
O=C(c1ccccn1)N1C[C@@H]2OCC(=O)N(CC3CCCCC3)[C@@H]2C1	2%[44.1 µM]
COCCN1C(=O)c2cccn2CC1CNS(=O)(=O)c1ccc(F)cc1 (stereo not drawn)	15%
Cc1cc(Cl)ccc1C(=O)N1Cc2cnn(Cc3ccc(F)cc3)c2C1	-26%
CCn1ccc(C(=O)N2C[C@@H](Oc3cccnc3)C[C@@H]2C(=O)NCCOC)n1	22%
CC(C)Cc1nc(NC(=O)C[C@H]2NC(=O)c3ccccc3NC2=O)n[nH]1	-6%
COc1cccc(-c2n[nH]c3c2CC(=O)N(Cc2ccccc2F)C3)c1OC	i
Cc1cc(Nc2ccccc2Cl)n2nc(-c3ccco3)nc2n1	-28%
Cc1ccsc1C(=O)N1CCC2(CC1)NCCc1c2[nH]c2ccccc12	i
CCC(=O)N1CCc2cc(Br)cc(S(=O)(=O)N3CCC(C(=O)Nc4ccc(OC)cc4)CC3)c21	-27%
Cc1ccc(N2CCN(C(=O)c3ccc4c(c3)N(C)C3CCCCN3C4=O)CC2)cc1 (stereo not drawn)	3%
SMILES	Pf Dd2 growth
O=C(NC1CCCC1)N1CC(Oc2cccc(-c3nc(-c4ccccc4)no3)c2)C1	i[5.79 µM]
CC(C)Cc1cc(C(=O)NCc2noc(-c3c(F)cccc3F)n2)no1	-13%
O=C1[C@@H]2C[C@@H](CN2C(=O)C2CCOCC2)Oc2ccccc2N1Cc1ccccc1	9%[44.1 µM]
CCN(c1ccccc1)S(=O)(=O)c1cc(Br)cc2c1N(C(=O)C1CC1)CC2	1.1µM*
O=C1NCc2ccccc2CC12CCCN2Cc1cnc2ccccc2c1 (stereo not drawn)	8.9µM*
CN1CCN(c2cc(=O)c3ccnc(-c4cccc(CO)c4)c3o2)CC1	i
Cc1cn2nnc(C(=O)NCC3CC3)c2c(=O)[nH]1	42%
COc1ccccc1CNC(=O)[C@H]1C[C@@H](O)[C@H](O)[C@@H]2N=C(Nc3ccc(C)cc3)S[C@@H]21	i
COc1ccc(CNC(=O)c2cc3cc4ccc(C)cc4nc3o2)cc1	i
CCc1nc2c(c(-c3ccc(Cl)cc3)n1)CCN(Cc1ccnn1C)CC2	i
CC(=O)N1CC[C@H](c2nnc(-c3cccnc3)o2)C1	12%[44.1 µM]
CNC(=O)[C@H]1C[C@H](Oc2ccccc2)CN1S(=O)(=O)Cc1ccccc1	9%
Cn1cnnc1CC1CCNCC1	5%
CC(C)N1CC[C@H](CO)[C@H](NC(=O)C2CC2)C1	-12%
COc1ccc(NC(=O)Cc2c[nH]c3ncc(-c4ccccc4)cc23)cc1	-21%[44.1 µM]
CCc1nc2c(c(-c3ccc(Cl)cc3)n1)CN([S+](=O)([O-])c1ccc(C)cc1)CC2	i
CCOc1c(Br)cc(C2CC(=O)Nc3cc4c(cc32)OCO4)cc1OC (stereo not drawn)	3.2µM*
CN1CCC(N2C[C@@H]3C[C@H](C2)c2c(NC(=O)c4ccccn4)ccc(=O)n2C3)CC1	3%[44.1 µM]
O=C(c1ccccc1)N1CCC(Cc2nc(-c3ccncc3)n[nH]2)CC1	1.3µM*
CN(CC1CCOC1)C(=O)Nc1cccc(C(F)(F)F)c1 (stereo not drawn)	i[5.79 µM]
Cn1nc2n(c1=O)CCC(NS(=O)(=O)c1ccc3c(c1)CCCC3)CC2 (stereo not drawn)	i
CO[C@H]1C(=O)N(C2CCN(C(=O)CCc3c[nH]c4ccccc34)CC2)[C@H]1c1ccncc1	0%
CCOC(=O)c1c(NC(=O)/C=C/c2ccc(OC)c(OC)c2)sc(C(C)=O)c1C	40%
COc1ccc(/C=C/c2nc(C#N)c(N3CCCCCC3)o2)cc1OC	-15%
COc1ccccc1CCNC(=O)C1CCN(c2nnc(-n3cccc3CNc3ccc(C)cc3)s2)CC1	-10%
SMILES	Pf Dd2 growth
Cc1ccc(CN2CCSc3ccc(C(=O)N4CCN(c5ccc(Cl)cc5)CC4)cc32)cc1	8.9µM*
CN1CCC(C(=O)N2Cc3ccccc3CC3(CCN(Cc4cccnc4)C3)C2)CC1 (stereo not drawn)	-24%
COc1ccc2c(c1)C1(CCN(C(=O)CCc3ccccc3)C1)C(=O)N2C (stereo not drawn)	-2%
COc1cccc(C2c3c(oc4ccc(C)cc4c3=O)C(=O)N2CCCN2CCOCC2)c1OC (stereo not drawn)	22%
CCN(Cc1ccccc1)Cc1c(O)ccc2c(=O)c(-c3ccccc3Cl)c(C(F)(F)F)oc12	8.9µM*
O=C(c1ccccc1F)N1CCCC2(C1)C(=NC1CCCCC1)NC(=O)N2c1cccnc1 (stereo not drawn)	9%
CCOCC(=O)N1CCC(Nc2nccnc2OC)CC1	49%[5.79 µM]
Cc1nn(C)c(C)c1CCC(=O)N1CCCC(N(C)C)CC1 (stereo not drawn)	15%
COc1cc2c(cc1OCc1ccccc1)N(C(=O)Cc1ccc3c(c1)OCO3)CC21CCN(C)CC1	i
Cn1nnnc1C1CCCN(C(=O)c2cccc(F)c2)C1 (stereo not drawn)	23%
CN1C[C@H]2CN(Cc3ccc(C(=O)O)cc3)CCN2C1=O	-5%[44.1 µM]
Cc1nc(C2CCCN(C(=O)Cc3ccc(S(C)(=O)=O)cc3)C2)n[nH]1 (stereo not drawn)	20%
Cc1cccc(N2CCN(C(=O)C3CCCN(C(=O)c4cccnc4)CCC(=O)NCC3)CC2)c1 (stereo not drawn)	6%
O=C(C1CCCC1)N1CC2(CCN(Cc3cccnc3)CC2)Cc2ccccc21	10µM*
O=C1OC2(CCN(C(=O)c3ccco3)CC2)CN1CCOc1ccccc1	7%
COc1ccc(-c2nc(C)nc3c2CCN(Cc2ccc(F)cc2)CC3)cc1	i
Cc1cccc(-n2ncc3c2CCCC3NC(=O)CN2CCNC(=O)C2)c1C (stereo not drawn)	-4%
Cc1noc(C)c1CN1CCN(c2ccc(F)cc2)CC1	-13%
Cc1ccc(NC(=O)Cn2c(N3CCN(c4ccccc4)CC3)nc(C)cc2=O)c(C)c1	-8%
COCC(=O)N[C@@H]1CN(Cc2ccc(Br)o2)C[C@H]1CO	26%

High-throughput results from PubChem.
